The record followed here is PubChem BioAssay (NCI).

SMILES strings stand for the structures. The panel holds about 79,000 compounds, 15% with a hit somewhere; the sample as a whole holds those more often. A number with no mark means an inactive call. Rule as the data show it: active = growth inhibition above about 70%; inactive = the rest.

One test is described as follows: NCI Yeast Anticancer Drug Screen. Data for the bub3 strain (AID 167). To be noted: S. cerevisiae bub3 mutant strain, at 50.0 µM, hits give high values. Summed up:
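Whole-cell yeast assay. The mutant strain was incubated with compounds, and growth inhibition was determined by comparison with vehicle-treated cells.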
For the compound `Cc1ccc(S(=O)(=O)CC(=O)c2ccc(Br)cc2)cc1`, the growth inhibition was 6.55%.
On the same count and under the same terms, the value for `CCCc1[nH]n(-c2ccccc2)c(=O)c1N=Nc1ccc(Cl)cc1` was -7.6%.
Same read-out and setting: the result for `Cc1nc(N)nc(CCC(=O)Nc2cccc(C(F)(F)F)c2)c1-c1ccc(Cl)cc1` reads -3.6%; that for `CCOC(=O)Nc1cc(C(F)(F)F)ccc1F`, 3.95%; that for `CCCN(CCC)C(=O)c1ccc(C(C)C)cc1`, 9.7%.
The same measure, in the same setting: the value for `Cc1cccc(/C=C(\C#N)C(=O)c2ccccc2)c1` was -5.25%; that for `CC(=O)Nc1ccc(/C=c2\sc3nnc(CCC(=O)Nc4ccccc4Cl)n3c2=O)cc1` was 7.1%.
As for `CCOC(=O)CCC(=O)N(CC)CC`, the growth inhibition is -10.9%.
On the same count and under the same terms, the result for `Cc1cccc(-c2nc3sc(-c4cccc(C)n4)nc3s2)n1` reads 4.05%.
The same measure, in the same setting: the result for `O=C1C2CC3C(C2)C13` reads -10.2%.
Take `CC1COC(C)(C)O1` (stereo not drawn): the growth inhibition is 8%.
Still for that read-out and setting: the value for `Cc1ncnc(N)c1N` was 18.1%.
Consider `Cc1cc([N+](=O)[O-])c(NCCOC(=O)c2ccc([N+](=O)[O-])cc2)c([N+](=O)[O-])c1`, for which the growth inhibition is 2.8%.
In the case of `Clc1cccc(CC(Br)Br)c1`, the growth inhibition was -4.65%.
Still for that read-out and setting: the value for `Cc1nc2c(cnn2C)c(=O)n1-c1ccccc1Cl` was 29.9%; that for `C=CCNC(=S)/N=C/c1c(C(=O)OCC)[nH]n(-c2ccccc2)c1=O` was -26%.
On the same count and under the same terms, the result for `O=C(CC(=O)c1ccccc1)Cc1ccccc1.O=C(CC(=O)c1ccccc1)Cc1ccccc1.[Cu]` reads 12.2%; that for `CN1C(c2ccccc2)=C(C#N)C(=O)CC(c2cccs2)N1C` (stereo not drawn), 8.15%; that for `[O-][n+]1ccc(Cl)cc1`, -10.1%.
On the same count and under the same terms, the result for `CCCCCCCCCCCCOc1ccc(F)cc1C` reads 10.7%.
Consider `COc1ccc(NS(=O)(=O)c2ccc(NC(=O)NCCCl)cc2)nn1`, for which the growth inhibition is 2.55%.
On the same count and under the same terms, the result for `CC(C)n1c(=S)[nH]c2c(=O)[nH]c(=O)[nH]c21` reads 10.8%.

Another test is described as follows: NCI Yeast Anticancer Drug Screen. Data for the mlh1 rad18 strain (AID 175). As to conditions: S. cerevisiae mlh1 rad18 strain growth inhibition; at 50.0 µM; hits give high values. Summed up:
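Inhibition values reflect reduced growth of mutant yeast versus vehicle-treated controls following compound exposure; the mutations affect DNA damage repair.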
Regarding `COc1ccc(OC)c(NC(=O)c2ccc(Cl)c(Cl)c2)c1`, the growth inhibition is 0.85%.
The same measure, in the same setting: the value for `C/C(Cl)=N\OC(=O)Nc1ccc([N+](=O)[O-])cc1` was 43.4%; that for `Brc1ccccc1N=Nc1ccccc1Br` was -20.5%.
The same measure, in the same setting: the result for `COC(=O)C(Cl)=C1CC1` reads -5.6%; that for `CC(=O)OC1CC2CCCCC2CC1[N+](C)(C)C` (stereo not drawn), -35.8%; that for `CC(C)(C(=O)O)c1ccccc1C(=O)c1ccccc1`, 14.3%.
Same read-out and setting: the value for `CCC1=C(C(C)=O)[C@@H]2CCCCC(C(=O)OC)[C@@H]2C1=O` (stereo partly drawn) was -3.7%.
Regarding `Nc1cc2[nH]cnc2c(=O)[nH]1`, the growth inhibition was 30.1%.
As for `Cc1nn(-c2nc(-c3ccc(Br)cc3)cs2)c(C)c1C`, the growth inhibition is 3.45%.
On the same count and under the same terms, the result for `Cc1cc(-c2ccc(Cl)cc2)c(C#N)c(=S)n1C1OC(CO)C(O)C(O)C1O` (stereo not drawn) reads 2.8%; that for `C/C=C/Sc1ccccc1C(=O)O`, -34%; that for `C/C(=N/NC(N)=O)c1c(C)c(Cl)cc(Cl)c1OCCCC(C)C`, -10.6%.
Still for that read-out and setting: the result for `CN(C)c1ccc(/C=C(\C#N)c2cccc(F)c2)cc1` reads -20.2%.
As to `COc1ccccc1/C=C(\C#N)C(=O)O`, the growth inhibition is -17.9%.
Still for that read-out and setting: the result for `O=C(CC(=O)N1N=C(n2ccc3ccccc32)CC1c1ccccc1)Nc1cccc(Cl)c1` (stereo not drawn) reads -5.85%.
Still for that read-out and setting: the result for `CC(=O)OC1C/C(C)=C/CCC(C)/C=C/C2(C)CCC(C(C)(C)O)C12` (stereo not drawn) reads 17.6%; that for `C[N+](C)(C)c1cc2c(nn1)Nc1ccccc1S2`, 8.35%; that for `CCCCCCCCCCCCCCCC(=O)ON1C(=S)NC(C)(c2ccccc2)C1=S` (stereo not drawn), -17.6%.
As for `Cc1ccc(S(=O)(=O)CC(=O)c2ccc(Br)cc2)cc1`, the growth inhibition is 8.75%.
The same measure, in the same setting: the value for `CCCc1[nH]n(-c2ccccc2)c(=O)c1N=Nc1ccc(Cl)cc1` was -0.8%; that for `Cc1nc(N)nc(CCC(=O)Nc2cccc(C(F)(F)F)c2)c1-c1ccc(Cl)cc1` was 11.1%.
The same measure, in the same setting: the result for `CCOC(=O)Nc1cc(C(F)(F)F)ccc1F` reads -7.1%; that for `CCCN(CCC)C(=O)c1ccc(C(C)C)cc1`, 9.7%; that for `Cc1cccc(/C=C(\C#N)C(=O)c2ccccc2)c1`, 21.2%.
On the same count and under the same terms, the value for `CC(=O)Nc1ccc(/C=c2\sc3nnc(CCC(=O)Nc4ccccc4Cl)n3c2=O)cc1` was -9.55%; that for `CCOC(=O)CCC(=O)N(CC)CC` was -13%.
